PubChem BioAssay AID493026 (Johns Hopkins Ion Channel Center, 2011)
In all, about 1,000 compounds went through this assay and about 150 (15%) were called active.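 Rule for the calls: active = activity change at least 3 SD of negative controls below their mean in both duplicate wells; inactive = the rest.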 The sample as a whole holds a higher share of actives than the screen did.

Target: Potassium voltage-gated channel subfamily KQT member 1 (Homo sapiens) (UniProt P51787)
Test: KCNQ1 thallium flux decrease by hits – cell-based, FluxOR thallium flux, counter-screen for KCNQ2 inhibitor project (AID 493026);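 note: CHO cells stably transfected with KCNQ1 and depolarized by potassium stimulus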;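 for activity change, negative = inhibition: peak minus minimum fluorescence over baseline after thallium addition; 0% = vehicle negative control and -100% = blank without thallium stimulus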
Settings: KCNQ1-expressing cells, FluxOR thallium flux fluorescence, at 10 µM; stronger effect = lower value

Potassium voltage-gated channel subfamily KQT member 1 (Homo sapiens), sequence (P51787 whole entry, looked up): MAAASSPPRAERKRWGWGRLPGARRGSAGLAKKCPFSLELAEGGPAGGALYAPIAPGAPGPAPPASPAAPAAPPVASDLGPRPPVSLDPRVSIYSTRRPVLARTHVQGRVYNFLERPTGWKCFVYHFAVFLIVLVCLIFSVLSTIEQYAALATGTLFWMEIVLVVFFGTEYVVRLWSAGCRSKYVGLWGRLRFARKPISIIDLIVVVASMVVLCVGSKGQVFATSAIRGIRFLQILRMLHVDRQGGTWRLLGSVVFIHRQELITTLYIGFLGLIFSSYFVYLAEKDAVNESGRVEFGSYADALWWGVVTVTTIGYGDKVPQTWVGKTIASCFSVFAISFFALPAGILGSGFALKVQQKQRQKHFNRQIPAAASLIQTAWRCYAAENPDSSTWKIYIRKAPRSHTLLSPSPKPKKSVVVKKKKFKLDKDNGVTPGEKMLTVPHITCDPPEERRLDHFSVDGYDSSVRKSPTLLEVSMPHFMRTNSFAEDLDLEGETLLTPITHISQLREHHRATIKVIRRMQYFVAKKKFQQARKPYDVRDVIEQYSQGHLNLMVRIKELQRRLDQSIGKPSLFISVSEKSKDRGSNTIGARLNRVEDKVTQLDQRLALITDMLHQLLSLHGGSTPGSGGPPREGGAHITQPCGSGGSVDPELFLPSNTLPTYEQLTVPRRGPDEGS

Compound	activity change, negative = inhibition
COc1ccc(CN(C)C(C)C(=O)NC2CCCc3ccccc32)cc1 (stereo unspecified)	inactive
COc1ccc(Cl)cc1NC(=O)CN(C)Cc1ccc(OC)c(OC)c1	inactive
COC(=O)C1=C(C)N(C(C)c2ccccc2)C(=O)/C1=C\c1ccco1 (stereo unspecified)	inactive
CSCc1cc(N(C)C)nc(SCc2ccc(Cl)cc2Cl)n1	inactive
CN(Cc1ccccc1F)C(=O)C(Cc1ccccc1)NC(=O)c1ccccc1 (stereo unspecified)	inactive
Cc1cccc(C(=O)OC(C)C(=O)NC2CCCc3ccccc32)c1O (stereo unspecified)	inactive
CC(C)N(C(=O)CSc1nc(COc2ccccc2)nc2ccccc12)C(C)C	-44% (active)
Cc1ccccc1C(=O)Nc1ccccc1Sc1ccccc1	inactive
Cc1ccc(C2=Nc3c(ccc4ccccc34)C(c3ccncc3)=NN2)cc1	inactive
CCOC(=O)N1CCC(N(CCOC)C(=O)Nc2ccc(C)c(C)c2)CC1	-30.5% (active)
C=CS(=O)c1sc(Cl)c(N2CCOCC2)c1[N+](=O)[O-] (stereo unspecified)	-35% (active)
O=C(Nc1ccc(Cl)c(Cl)c1)N1CC=C(c2ccccc2)CC1	inactive
CCc1ccc(-c2cc(C(=O)NCc3ccco3)c3ccccc3n2)s1	inactive
CCOC(=O)C(C)Sc1nc2ccccc2c(=O)n1CC1CCCCC1 (stereo unspecified)	-33.5% (active)
O=C(Nc1ccccc1Cl)/C(Cl)=C(\Cl)S(=O)c1ccccc1 (stereo unspecified)	inactive
Cc1ccccc1N1CCN(CC(=O)NCc2ccc(Cl)cc2)CC1	inactive

Compound	activity change, negative = inhibition
Cc1ccc(N2C(=O)C3C(c4ccccc4)(C2=O)C3(c2ccccc2)c2ccccc2)cc1 (stereo unspecified)	inactive
CC(C)[C@H](NC(=O)OCc1ccccc1)C(=O)OCc1ccccc1	inactive
CCc1ccc(-c2nn(-c3ccccc3)cc2CSC(=N)N)cc1	-39.5% (active)
CC(C(=O)NCC1CCCCC1)N(C)Cc1cccc(Cl)c1 (stereo unspecified)	-42.5% (active)
Cc1ccc(C(C)C)cc1OCC(=O)Nc1ccccc1N1CCCC1	inactive
Cc1nc2ccccc2c(-c2ccccc2)c1C(=O)c1ccccc1	inactive
Fc1ccc2[nH]c3c(N4CCSCC4)ncnc3c2c1	inactive
CC(C)C(NC(=O)OCc1ccccc1)C(=O)OCC(=O)N1C(C)CCCC1C (stereo unspecified)	inactive
CCc1ccccc1NC(=O)/C(=C/c1ccccc1)c1ccccc1	-27% (active)
CC(NC(=S)NNS(=O)(=O)c1ccc(C(C)(C)C)cc1)c1ccccc1 (stereo unspecified)	inactive
Cc1ccc(C(=O)c2c(NC(=O)c3ccccc3)sc(C)c2C)cc1	inactive
O=C(OCC(=O)N(CCc1ccccc1)Cc1ccccc1)c1ccccc1[N+](=O)[O-]	inactive
CCc1ccc2ncc(C(=O)c3ccccc3)c(N3CCOCC3)c2c1	inactive
C=CCn1c(SCC(=O)/C(C#N)=C(\C)N)nc2sc(C)c(C)c2c1=O	inactive
COc1cccc(COc2ccc(N(C)S(=O)(=O)c3ccccc3)cc2)c1	inactive
